RT RNaseH block – inhibitors of HIV-1 reverse transcriptase RNase H; P04585; RT-RNase H RNA/DNA duplex cleavage, fluorescence; inhibition, % at 10 µM; hit rate 1.9% among 65,000; AID 565; in the data active = inhibition above about 50%
Starred values were filed as active, the others as inactive. The full list was thinned out, with hits kept by preference.

SMILES | RT RNaseH block
Cc1cc(C)cc(Nc2ncc3c(n2)CC(c2ccco2)CC3=O)c1 (centres undefined) | -11.5
O=C(CCN1CCN(CCC(=O)c2ccccc2)CC1)c1ccccc1 | -5.8
CCOC(=O)c1c(C)c(C(=O)NCc2cccnc2)c(C)n1CC | -15.1
COc1ccc(C2CC(=O)N3CN(c4ccccc4F)CSC3=C2C#N)cc1OC (centres undefined) | 59.1*
COC(=O)C(C)Sc1nc(-c2ccc(OC)cc2)nc2c1c(=O)n(C)c(=O)n2C (centres undefined) | 12.7
O=C(COC(=O)C1COc2ccccc2O1)NC(=O)NC1CCCC1 (centres undefined) | -2.0
COCCOC(=O)c1c(C)nc(SCC(=O)Nc2ccc(C)cc2)c(C#N)c1-c1ccco1 | 0.4
O=C(CCn1c(=O)oc2ccccc21)Nc1nccs1 | -12.6
CC(=O)Nc1c(C(=O)c2ccc(F)cc2)oc2ccccc12 | 3.9
CCc1nc(SCC(=O)Nc2cccc(C(F)(F)F)c2)c2c(=O)n(C)c(=O)n(C)c2n1 | 16.5
CCCCCCn1c(=O)c(C(=O)Nc2ccncc2)c(O)c2ccccc21 | 69.4*
O=C(c1ncc[nH]1)c1ccccc1C(=O)N1CCOCC1 | -0.7
COC(=O)Cn1ncn2c(cc3oc(C)cc32)c1=O | 4.0
CCSc1nnc(NC(=O)c2csc3c2CCC(C)C3)s1 (centres undefined) | 58.1*
O=C1C=C(NCc2ccccc2)C2(CCCCC2)O1 | -4.6
CN(Cc1ccccc1)c1nc2c(c(=O)[nH]c(=O)n2C)n1CCOc1ccccc1 | -4.6
COc1ccc(C)c2sc(N3CCCC3)nc12 | -17.4
CN1C(=O)N(c2ccccc2)C(Nc2nncs2)C1(C)C (centres undefined) | -3.4
Cc1nc(Nc2cccc(C(F)(F)F)c2)nc2c1C(=O)CC(C)C2 (centres undefined) | 51.1*
COC(=O)CSc1nnc(CNC(=O)c2cccs2)n1-c1cc(OC)ccc1OC | -4.3
Cc1ccc(C)c(OCC(=O)Nc2nonc2NC(=O)COc2cc(C)ccc2C)c1 | 72.9*
CCOc1ccc(S(=O)(=O)Nc2cccc(Cl)c2)cc1 | -55.3
COc1ccccc1NC(=O)N(C1CCCC1)C1CCN(C(C)=O)CC1 | -6.5
N#Cc1c(N)c(C#N)c(-c2ccc(O)cc2)c2c1CCCC2 | -25.0
COCCN1Cc2cccc(C(=O)Nc3cccc(OC)c3)c2C1=O | -9.1
SMILES | RT RNaseH block
Cc1ccnc(N2C(=O)OC(C)(C)C2(C)O)c1 (centres undefined) | -17.5
COc1ccccc1-c1nnc(SCC(=O)N2CCOCC2)o1 | -3.7
O=C1C(Cl)=C(N2CCCCCC2)C(=O)N1c1ccccc1 | 56.8*
O=S(=O)(c1ccc(OCC(O)CN2CCc3ccccc3C2)cc1)N1CCOCC1 (centres undefined) | -11.9
C=CCNS(=O)(=O)c1ccc(OCC(=O)OC)cc1 | -6.1
COC(=O)c1ccc(Cn2nnc3c(sc4nc(N5CCOCC5)c5c(c43)CCCC5)c2=O)o1 | 1.0
N#Cc1c2c(c(=S)n(-c3ccccc3)c1N)CCCC2 | 70.1*
COc1ccc(-n2c(SCC(=O)Nc3ccccc3)nc3c(c2=O)SCC3)cc1 | -11.5
CSC1=Nc2sc3c(c2C2=NCCN12)CC(C)(C)OC3 | -13.9
Cc1ccc(C)c(NC(=O)Cn2nc(C)c3ccccc3c2=O)c1 | 1.6
COc1ccc(-n2c(C)cc(C(=O)CSc3nn4c(=O)c(C(C)(C)C)nnc4s3)c2C)cc1 | 50.2*
COc1ccc2[nH]c(=O)c(CN(CCCN(C)C)C(=O)Nc3ccc(F)cc3)cc2c1 | -2.3
CC(C)CCn1nnnc1C(c1ccc(F)cc1)N1CCC(C(N)=O)CC1 (centres undefined) | -3.1
CCSc1nc(-c2cccs2)nc2c1c(=O)n(C)c(=O)n2C | 13.6
O=C(CN1C(=O)COc2ccccc21)N(CCCN1CCOCC1)CC1CC=CCC1 (centres undefined) | -6.5
O=c1oc2c3c4c(cc2c2c1CCC2)OCCN4CCC3 | -38.5
CCc1[nH]nc2c1C(c1ccc(Br)s1)C(C#N)=C(N)O2 (centres undefined) | -1.0
O=C(CSc1ccccn1)Nc1ccc(Br)cn1 | -23.4
CCOC(=O)COc1ccc2c(c1)c(C(=O)OCC)c(C)n2CC | -19.2
O=C(CSc1nnnn1-c1ccc(Cl)cc1)N1CCc2ccccc2C1 | -54.9
O=C(NCC12CC3CC(CC(C3)C1)C2)c1cc2n(n1)C(C(F)(F)F)CC(c1ccco1)N2 (centres undefined) | 10.6
CCc1c(C)sc(NC(=O)CC#N)c1C#N | 37.7
Cc1ccccc1-n1nnnc1SC1CCOC1=O (centres undefined) | -28.4
COc1ccc(C2N(c3cc(Cl)ccc3OC)C(=O)C3CCCN32)cc1 (centres undefined) | -4.2
CCOC(=O)CNC(=O)C(NC(=O)C1CCC(C)CC1)C(C)CC (centres undefined) | 0.2
SMILES | RT RNaseH block
CCCN1C(=O)C(O)(C2CC(=O)CC(C)(C)O2)c2ccccc21 (centres undefined) | -5.1
Cc1cc(/C=N/n2cnnc2)c(C)n1-c1cccc(Cl)c1 | -85.1
COC(=O)Nc1sc2c(c1C(=O)NCc1ccco1)CCCC2 | 10.6
Cc1ccc(S(=O)(=O)N2CCCC(C(=O)NCCc3ccc4c(c3)OCO4)C2)cc1 (centres undefined) | 3.2
CC(C)C(c1nnnn1C(C)(C)C)N1CCN(c2cccc(Cl)c2)CC1 (centres undefined) | 1.1
CCCc1nnc(NC(=O)c2c(O)c3cccc4c3n(c2=O)CC4)s1 | 4.7
CCOC(=O)c1c(C)oc2c1c(C(c1cccnc1)N1CCN(C)CC1)c(O)c1ccccc12 (centres undefined) | 60.0*
C=CCn1c(Cc2nc3ccc(Cl)cc3[nH]2)n[nH]c1=S | 58.0*
CCOc1ccc(-n2c(C)nc3cc(C(=O)NCc4ccco4)ccc32)cc1 | -5.0
CCOc1ccccc1NC(=O)c1c(NC(=O)CNCc2ccco2)sc2c1CCC2 | 72.1*
N#CC1=C2SCN(Cc3ccco3)CN2C(=O)CC1c1ccc(Cl)cc1 (centres undefined) | 54.5*
O=C1C(Cl)=C(N2CCOCC2)C(=O)N1c1cccc(Cl)c1 | 93.0*
CCC(Sc1nc2cc3c(cc2c(=O)n1Cc1ccco1)OCO3)C(=O)Nc1cccc(OC)c1 (centres undefined) | 59.8*
C=CCn1c(Cc2cccs2)nnc1SCC(=O)Nc1ccc(OC)cc1 | -28.9
CCC(c1nnnn1Cc1ccco1)N(CCc1ccccc1)Cc1cc2cc(C)ccc2[nH]c1=O (centres undefined) | 61.3*
CCCCn1c(O)c(C=NC2CCCCC2N)c(=O)[nH]c1=O (centres undefined) | -4.1
O=C(O)c1cccnc1SC1CC(=O)N(c2cccc(C(F)(F)F)c2)C1=O (centres undefined) | 14.1
Cc1ccc(-c2nnn(CC(=O)NCCc3ccc4c(c3)OCO4)n2)o1 | -7.8
COc1cccc(-c2nnc(SCC(=O)Nc3ccc4c(c3)OCCO4)n2Cc2ccco2)c1 | -14.7
COc1nc(-c2ccc(Cl)cc2)ccc1-c1noc(-c2ccco2)n1 | 50.3*
COc1ccc(S(=O)(=O)Cc2ccccc2)cc1N | -0.5
Cc1nnc2sc(-c3ccc(NC(=O)c4ccc(-c5ccc(Cl)cc5Cl)o4)cc3)nn12 | 50.0*
O=C(NCCc1ccccc1)C1CCCN1C(=O)Nc1ccc(F)cc1 (centres undefined) | 1.1
CCOC(=O)N1CCC(N2Cc3cccc(C(=O)NCc4ccccc4OC)c3C2=O)CC1 | -31.6
COCCNC(=O)Cn1nc(C(F)(F)F)c(Cl)c1C | 1.1
